# From PubChem
# Hits are enriched below; roughly 2.1% of the tested compounds scored in any of these assays.
# YB-1 expr inh: YB-1 expression inhibition; delta delta Cp (YB-1 minus CDIP) (test concentration not listed); AID 434959; U2OS, qRT-PCR YB-1 vs CDIP delta delta Cp, 16 h; active compounds read high; zero = DMSO, each unit about twofold; 30,000 tested, 0.37% active;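 active = delta delta Cp rounded down to an integer at or above 3, about 3 SD of DMSO wells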;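 note: higher means less YB-1 transcript or more CDIP transcript relative to DMSO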
# ROS inducer: raises reactive oxygen species in U2OS cancer cells; AID 624156; U2OS ROS induction, H2DCF-DA fluorescence; ROS induction (% of piperlongumine), % at 10 µM; 46,000 tested, 2% active; in the data active = ROS induction above about 79%, passing the limit was not always enough;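 note: 0% = DMSO vehicle median and 100% = reference compound median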
# Active calls of the source: *; ? = inconclusive; · = no result given.
SMILES,YB-1 expr inh,ROS inducer
CN(C)C(=O)[C@]1(CCS(=O)(=O)c2ccccc2)N=C(c2ccc(OCCCO)cc2)O[C@@H]1c1ccccc1,0.098,95*
C[C@H](c1ccccc1)N1C[C@@H](CO)OC1=O,·,-6
CCOC(=O)c1c2c(n3ccccc13)C(=O)c1ccccc1C2=O,·,210*
C[C@@H]1CCCCO[C@H](CN(C)C(=O)CCCN(C)C)[C@@H](C)CN([C@H](C)CO)C(=O)c2cc(NC(=O)NC3CCCCC3)ccc2O1,-0.024,22
O=C(CNC(=S)N(Cc1cccs1)C1CCCC1)NC1CCCc2ccccc21 (stereo not drawn),·,6
COC(=O)C1=C(C)NC(=O)CC1c1ccccc1I (stereo not drawn),·,-12
Cc1ccc(S(=O)(=O)Nc2ccc3c(c2)C(=O)N([C@H](C)CO)C[C@H](C)[C@H](CN(C)C(=O)CCCN(C)C)OCCCC[C@@H](C)O3)cc1,-0.36,4
C[C@@H]1CN([C@H](C)CO)C(=O)CCCn2cc(nn2)CO[C@@H]1CN(C)S(=O)(=O)c1ccccc1,0.039,104*
C=CCn1c(O)c(C2=c3ccccc3=NC2=O)sc1=S,·,3
Cc1ccc(S(=O)(=O)N(C)C[C@@H]2Oc3ccc(NS(=O)(=O)c4ccc(Cl)cc4)cc3CC(=O)N([C@@H](C)CO)C[C@@H]2C)cc1,0.12,14
CCN(CC(=O)Nc1cccc(C)c1)S(=O)(=O)c1ccc(Br)cc1,·,131*
COc1ccccc1-c1cc(C(F)F)n2ncc(C(=O)NCc3cccnc3)c2n1,·,116*
CC(C)c1ccc(C2C(=O)C(=O)c3ccccc3C2=O)cc1 (stereo not drawn),·,-8
CC(C)(C)c1cc(C(=O)Nc2ccc(Cl)cc2)n(Cc2ccccc2)n1,·,27
COc1ccc(-c2cc(C(F)(F)F)n3nc(C(=O)NCc4ccco4)cc3n2)cc1OC,·,33
Cc1cccc(N2C(=S)NC3c4cc(Cl)cc(Cl)c4OC2(C)C3C(=O)N(C)C)c1 (stereo not drawn),·,0
COc1cc(-c2nc(Nc3ccc(C)c(F)c3)c3ccccc3n2)cc(OC)c1OC,·,13
CNC(=O)CCCn1nc(C)c2sc3ccccc3c2c1=O,·,-9
C[C@@H]1CCCCO[C@H](CN(C)C(=O)Nc2cccc3ccccc23)[C@@H](C)CN([C@H](C)CO)C(=O)c2cc(NS(=O)(=O)c3ccc(Cl)cc3)ccc2O1,15*,89*
O=C(c1ccc2c(=O)n(CCC3=CCCCC3)c(=S)[nH]c2c1)N1CCCC1,·,8
O=C(/C=C/c1ccccc1)Nc1ncnc2sc3c(c12)CCC3,·,26
COc1ccc(NC(=O)N(C)C[C@@H]2Oc3ccc(NC(=O)NC(C)C)cc3CC(=O)N([C@@H](C)CO)C[C@@H]2C)cc1,0.24,-3
C[C@@H]1CN([C@H](C)CO)C(=O)Cc2cc(NC(=O)C3CCCCC3)ccc2O[C@H]1CN(C)CC1CC1,0.31,95*
COCCOC(=O)N1C(=O)[C@@]2(c3cc(C#Cc4ccc(OC)cc4)ccc31)[C@H](C(N)=O)[C@H]1C(=O)O[C@H](c3ccccc3)[C@H](c3ccccc3)N1[C@@H]2c1ccccc1OCCO,9.5*,38
C[C@@H]1CN([C@@H](C)CO)C(=O)c2cc(NC(=O)Cc3ccccc3)ccc2O[C@@H]1CN(C)Cc1ccc(-c2ccccc2)cc1,-0.09,60
SMILES,YB-1 expr inh,ROS inducer
O=C(CSC(=S)N1CCOCC1)Nc1nc(-c2c[nH]c3ccccc23)cs1,·,23
Cc1ccc(C(C)C)c(OCCNC(=O)Nc2ccc(Br)cc2)c1,·,-21
COC(=O)c1cc(O)cc(OC)c1C(=O)c1c(O)cc(C)cc1OC,0.59,-6
CSc1sc(C(=O)Sc2ccccc2)c2c1S(=O)(=O)N(C)c1ccccc1-2,0.18,3
CC1CCc2c(sc3ncnc(NCCCOC(C)C)c23)C1 (stereo not drawn),·,62
CCOC(=O)c1cnc2c(C(F)(F)F)cccc2c1NCCCN1CCOCC1,·,113*
C[C@@H]1CCCCO[C@@H](CN(C)CC2CCCCC2)[C@@H](C)CN([C@H](C)CO)C(=O)c2cc(NC(=O)c3ccccc3)ccc2O1,-0.42,8
C[C@@H]1CN([C@H](C)CO)C(=O)Cc2cc(NS(=O)(=O)c3ccccc3)ccc2O[C@H]1CN(C)S(=O)(=O)c1ccccc1,5.1*,1
Cc1nc(NCCc2ccccc2)c2c3c(sc2n1)CCCC3,·,127*
CCn1c(C(=O)NC2CCCCCC2)cc2oc3ccccc3c21,·,10
O=C1N(Cc2ccccc2)Cc2ccccc2[C@@H]2OC(c3ccc(OCCCO)cc3)=N[C@]12CCS(=O)(=O)c1ccccc1,-0.25,?
C[C@@H]1CN([C@H](C)CO)C(=O)c2cc(NC(=O)Cc3ccccc3)ccc2O[C@H]1CN(C)Cc1ccc(-c2ccccc2)cc1,0.28,100*
COc1ccc(C2CC(=O)c3cnc(NCCc4ccccc4)nc3C2)cc1 (stereo not drawn),·,29
COc1ccccc1N1C(=O)CCC1(C#N)c1ccc(OCc2ccccc2)cc1 (stereo not drawn),·,15
CC(C)NC(=O)N(C)C[C@@H]1OCCCC[C@@H](C)Oc2ccc(NS(=O)(=O)c3ccc(Cl)cc3)cc2C(=O)N([C@H](C)CO)C[C@@H]1C,0.066,11
COc1ccc(-c2cc(C(F)(F)F)n3ncc(C(=O)NCc4nc5ccccc5[nH]4)c3n2)cc1OC,·,151*
CCOC(=O)c1c(CN(CC)CC)oc2ccc(OC)cc12,0.15,37
COc1ccc([Si](C)(C)[C@@H]2[C@@H](CCn3cc(CCO)nn3)O[C@]3(C(=O)N(Cc4cccc(N5CCOC5=O)c4)c4ccccc43)[C@H]2C)cc1,-0.089,116*
COCCOC(=O)N1C(=O)[C@@]2(c3ccccc31)[C@H](c1ccccc1OCCO)N1[C@H](c3ccccc3)[C@H](c3ccccc3)OC(=O)[C@H]1[C@@H]2C(=O)N1CCCCCCC1,-0.31,103*
Cc1nc2c3ccccc3nc(SCc3cc(F)cc4c3OCOC4)n2n1,·,-4
C[C@@H]1CN([C@H](C)CO)C(=O)c2cccc(NC(=O)CCCCCC(=O)Nc3ccccc3N)c2O[C@H]1CN(C)Cc1ccc(-c2ccccc2)cc1,-0.35,126*
[N-]=[N+]=NCc1ccccc1C[C@@]1(C(=O)NCC(O)CO)N=C(c2ccc(OCCCO)cc2)O[C@@H]1c1ccccc1 (stereo partly drawn),9.1*,6
CCc1c(C(=O)OC)nnn1-c1nonc1N,·,27
O=C(OCCCN1C(=O)c2ccccc2C1=O)c1ccc(Cl)cc1Cl,·,-9
COc1ccc(-c2nc(SCC(=O)N(C3CCCCC3)C3CCCCC3)n[nH]2)cc1,·,-12
Cc1noc(C)c1NC(=O)Nc1ccc2c(c1)CC(=O)N([C@H](C)CO)C[C@H](C)[C@H](CN(C)Cc1ccc3c(c1)OCO3)O2,-0.054,4
COc1ccc(S(=O)(=O)N(C)C[C@@H]2Oc3ccc(NC(=O)Nc4ccc(F)cc4)cc3CC(=O)N([C@H](C)CO)C[C@H]2C)cc1,0.2,-14
Cc1ccc2c(C)nc(NC3=NC(C(=O)Nc4ccc(Cl)c(Cl)c4)CC(=O)N3)nc2c1 (stereo not drawn),·,-10
O=C1C(Nc2ccccc2)=CC(=O)c2ncccc21,3.1*,?
